In PubChem BioAssay AID1209 (Sanford-Burnham Center for Chemical Genomics, 2008):
Screen size: about 190,000 compounds; about 810 (0.43%) were called active. For the sample, actives were picked, then their nearest neighbours and some compounds at random. Unmarked numbers belong to inactive results. Rule as the data show it: active = inhibition above about 50%; inactive = the rest.

Biological target: Mannose-6-phosphate isomerase (Homo sapiens) (UniProt P34949)
Assay: inhibitors of human PMI, primary screen, biochemical, fluorescence intensity, coupled assay (AID 1209);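 also: plate controls were DMSO vehicle for no effect and wells lacking substrate for full effect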
Conditions: purified PMI enzyme, at 20 µM, stronger effect = higher value

Sequence of Mannose-6-phosphate isomerase (Homo sapiens) (P34949 whole entry, looked up): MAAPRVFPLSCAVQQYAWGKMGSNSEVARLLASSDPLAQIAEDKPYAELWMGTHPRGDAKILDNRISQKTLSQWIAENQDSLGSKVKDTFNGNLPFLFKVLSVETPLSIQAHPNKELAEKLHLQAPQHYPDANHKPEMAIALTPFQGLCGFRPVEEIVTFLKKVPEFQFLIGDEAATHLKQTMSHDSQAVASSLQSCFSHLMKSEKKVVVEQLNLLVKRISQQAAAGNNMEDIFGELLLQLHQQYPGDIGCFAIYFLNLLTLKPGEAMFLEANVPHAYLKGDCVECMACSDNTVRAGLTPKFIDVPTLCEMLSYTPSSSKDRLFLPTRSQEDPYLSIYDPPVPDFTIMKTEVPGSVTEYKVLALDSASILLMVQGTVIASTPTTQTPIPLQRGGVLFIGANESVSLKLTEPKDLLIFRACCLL

SMILES | inhibition
CCOC(=O)C1=C(C)NC(=O)NC1c1c(C)nn(-c2ccccc2)c1Cl (stereo not given) | 53.9% (active)
CS(=O)(=O)N1CCN=C1SCc1ccc([N+](=O)[O-])cc1 | -2.2%
COc1ccc(-c2nc(CN3CCC(c4ccccc4)CC3)c(C)o2)cc1OC | 12.5%
Cc1cccnc1NC(=O)C1CCN(S(=O)(=O)c2c(C)noc2/C=C/c2ccco2)CC1 | 50.7% (active)
O=C(N/N=C/c1ccc(N2CCOCC2)o1)c1cccc(F)c1 | -2.7%
c1ccc(CCc2nn3c(Cc4ccccc4)nnc3s2)cc1 | 38.2%
CCN(CC)C(=O)C(=O)N/N=C/c1ccc(C(=O)O)cc1 | 15.8%
O=C(CSc1nc2ccc(S(=O)(=O)N3CCOCC3)cc2[nH]1)N1CCOCC1 | 66% (active)
C=CCNc1ccc(F)c(F)c1N1CCCCCC1=O | 4.8%
C[C@@H]1O[C@@H](Oc2c(-c3cc(O)c(O)c(O)c3)oc3cc(O)cc(O)c3c2=O)[C@H](O)[C@H](O)[C@H]1O | 65.7% (active)
CCC(C)(C)c1ccc(OCCN2C(=O)NC(C)(C)C2=O)cc1 | 7.4%
CCOC(=O)CSc1nc2ccc(S(=O)(=O)N3CCOCC3)cc2[nH]1 | -11.2%
CC[N+](C)(CC)CC(O)COCC1COc2ccccc2O1 (stereo not given) | 19.8%
COc1ccccc1NS(=O)(=O)c1cc(NC(C)=O)ccc1N1CCCCC1 | 52.7% (active)
S=c1nc(-c2ccccc2)n(CCCn2ccnc2)c2c1CCCC2 | 1.7%
Cc1ncc(C[n+]2csc(CCOC(=O)CC34CC5CC(CC(C5)C3)C4)c2C)c(N)n1 | -0.1%
COc1cccc(CNc2ccc(N3CCCCC3)cc2)c1OC | 65.1% (active)
CN(C)c1cc(N/N=C/c2ccc(Cl)cc2)nc(N(C)C)n1 | 67.4% (active)
Cc1ccc(O)c(/C=N/NC(=O)c2[nH]ncc2Br)c1 | -11.3%
Cc1nn(CC(=O)NCCc2ccccc2)c(C)c1[N+](=O)[O-] | 2.6%
Cc1sc(NC(=O)c2ccccc2)c(C(=O)c2ccccc2)c1C | 57.2% (active)
O=C(CSCc1ccc(Br)cc1)N=Nc1c(O)[nH]c2ccccc12 | 4.5%
COc1ccc(N2CCC(CNC(=O)Nc3cccc(OC)c3)C2)cc1 (stereo not given) | 70% (active)
CC(C)(C)NC(=O)c1cc(-c2ccccc2)n[nH]1 | 70.1% (active)
O=C(C1CCCC1)N1CCC(CO)(Cc2ccccc2Cl)CC1 | 0.9%
Cc1nn(-c2nc3ccccc3n2Cc2ccccc2)c2c1C(=O)CC(C)(C)C2 | 24.7%
O=c1[nH]nc(CNc2ccc(Cl)cc2Cl)c2ccccc12 | -11.9%

SMILES | inhibition
O=C(CCc1nnc(C2CCCCC2)o1)NCc1ccc(F)c(F)c1 | -5.7%
CCN1c2ccccc2N(C)C1(C)c1ccccc1 (stereo not given) | 61.2% (active)
COc1ccc(NC(=O)c2ccc(S(=O)(=O)N3CCOCC3)cc2)c(OC)c1 | 7.2%
COc1cccc(-c2ccc(SCC(=O)NCCc3ccccc3)nn2)c1 | 1.9%
Oc1ccc2ccccc2c1/C=N/c1nccs1 | 39.6%
Nc1ccc(Cc2ccc(N)c(O)c2)cc1O | 5.5%
CCOc1cc(CNc2ccc(N3CCOCC3)cc2)cc(Br)c1OCC | 6.4%
COc1ccccc1NS(=O)(=O)c1cc(NC(=O)CCC2CCCC2)ccc1N1CCOCC1 | 2.1%
CC1CCCC(C(=O)O)N1C(=O)CCSSCCC(=O)N1C(C)CCCC1C(=O)O (stereo not given) | -1.2%
O=C1N=C(N2CCCCC2)SC1=C1CCCC1 | 1.2%
Cc1ccc(NC2=C/C(=N\S(=O)(=O)c3cccs3)c3ccccc3C2=O)c(C)c1 | 0.2%
O=C(Nc1cccc(-c2nnc(-c3ccccc3)o2)c1)c1ccco1 | 7.4%
CCc1nc(SC)[nH]c(=O)c1C | -10.9%
COc1cc(/C=C2\SC(c3ccc(C)cc3)=NC2=O)cc(OC)c1O | 26.7%
O=C(Cc1ccc(Nc2nc(=S)[nH]c3ccccc23)cc1)NC1CCCCC1 | -5.3%
O=C(Nn1cnc2ccccc2c1=O)c1cccc(Cl)c1 | 3%
Cc1cccc(N2CCc3c2nc2ccc(Br)cc2c3N)c1 | 69.9% (active)
CSC1=N/C(=C\c2ccc(C)s2)C(=O)S1 | 7%
CCCNC(=S)Nc1ccc2nc(-c3ccccn3)c(-c3ccccn3)nc2c1 | 26.5%
CCCCNC(=S)Nc1cccc2cnccc12 | 5.6%
CC(=O)C1=C(c2ccccc2)NC(=S)NC1c1ccc(O)c(O)c1 (stereo not given) | 44.9%
COc1ccc2c(c1OC)C(=O)N(c1nccs1)C2 | 6.6%
COc1cc(-c2nnc(SCc3ccccc3Cl)o2)cc(OC)c1OC | 23.4%
CN(C)C(=O)N1CCC(C(=O)NCc2ccccc2Cl)CC1 | 3.2%
CCOc1ccc(OCC)c(NC(=O)CN2CCN(CC)CC2)c1 | 57.9% (active)
Cc1cc(/N=C/N(C)C)on1 | 4.8%
CS(=O)(=O)N(CC(=O)NC1CC1)c1cccc(F)c1 | 6.9%

SMILES | inhibition
CCOC(=O)N1CCN(S(=O)(=O)c2cc(C)c(C)cc2C)CC1 | -3.8%
CC[n+]1ccc(C[n+]2ccccc2)c2ccccc21 | 96.8% (active)
N#CCCN1CCN(C(=S)c2ccc(-c3ccc(Cl)cc3)o2)CC1 | 25.7%
CCOC(=O)c1ccccc1NC(=O)COC(=O)c1ccc(C)c(S(=O)(=O)N2CCOCC2)c1 | 6.5%
O=C(Nc1cc(N2CCOCC2)ncn1)NC1(C(F)(F)F)Oc2ccc(Cl)cc2O1 (stereo not given) | 74.1% (active)
CCn1c(CCc2ccccc2)n[nH]c1=S | -3%
CCOC(=O)C1=C(C)NC2(O)c3ccccc3C(=O)C12O (stereo not given) | 12.1%
NC(=S)Nc1cc2ccccc2c2ccccc12 | 67.5% (active)
N#Cc1cc(-c2ccccc2)c[nH]c1=O | 6.1%
COc1cccc(NC(=O)C2CC(=O)N(C)C(=Nc3cccc(F)c3)S2)c1 (stereo not given) | 15.4%
CCOC(=O)c1sc(=S)n(-c2ccc(F)c(F)c2)c1N | 27%
CCOc1ccc(Br)cc1S(=O)(=O)Nc1ccc(N2CCOCC2)cc1 | 12%
S=C(Nc1cccnc1)Nc1cccc2cnccc12 | 47.5%
CCOC(=O)c1cnc(/N=C/N(C)C)s1 | 2.3%
O=C(O)CC(NC(=O)COc1ccc(Cl)cc1Cl)C(=O)O (stereo not given) | 4.9%
CCC(=O)NC(=S)Nc1ccc(NC(=O)COc2ccc(Cl)c(C)c2)cc1 | 62.3% (active)
CCOC(=O)c1ccc(NC(=O)CSCC(=O)OCC(=O)c2ccccc2)cc1 | 19.6%
CCOc1ccccc1N(C(=O)c1ccco1)C(C(=O)NC1CCCC1)c1cccnc1 (stereo not given) | 5.1%
CCNc1nc(NCC)nc(N/N=C/c2ccc(N(C)C)cc2)n1 | -12.9%
[O-][N+]1=c2ccc(Nc3ccccc3)cc2=NC12CCCCC2 | 79.7% (active)
O=C(CNc1cccc2ccccc12)c1ccc([N+](=O)[O-])cc1 | 25.3%
Clc1ccc(/C=N/Nc2ccccn2)cc1 | -8.3%
COC(=O)c1ccc2c(c1)C(=O)/C(=C/c1ccc(O)cc1)O2 | 8%
COc1ccc2nc(C(C)O)[nH]c2c1 (stereo not given) | 5.1%
CCOc1cccc(N2C(=O)CC(N(CCc3ccc(OC)c(OC)c3)C(=O)CC)C2=O)c1 (stereo not given) | 57% (active)
Cc1ccc(C2=NN(C(=S)Nc3ccccc3)C(c3ccco3)C2)cc1 (stereo not given) | 8.2%
CCN1/C(=N\N)c2cccc3cccc1c23 | -48%

SMILES | inhibition
CCc1ccc(O)c(N=Cc2cccc(C)c2O)c1 | 18.5%
O=C(NN1CCN(Cc2ccccc2Cl)CC1)c1ccc(Br)cc1 | -9.1%
CCOC(=O)c1c(-c2ccc(F)cc2)cn2ccccc12 | 4.3%
CCN(CC)S(=O)(=O)c1ccc(OC)c(NC(=O)Cc2cccs2)c1 | -11.3%
Oc1ccccc1/C=N/N1CCCCC1 | 10.8%
COc1ccc(N(C)C(=O)Nc2ccc3nsnc3c2)cc1 | 58.7% (active)
COc1ccc(-n2nc(C(=O)NCC(=O)NCc3ccco3)c3ccccc3c2=O)cc1 | 0.1%
Cc1ccc(C(=O)Nc2ccc(SC(F)F)cc2)s1 | -11.4%
CCOC(=O)c1c(NC(=O)Nc2ccccc2)sc(C)c1C | 12.6%
COc1ccc(N2C(=O)CC(Sc3ncn[nH]3)C2=O)c(OC)c1 (stereo not given) | 73.4% (active)
Cc1ccc(NCCC(=O)c2cccc([N+](=O)[O-])c2)cc1 | 43.5%
Cc1ccc(C)c(NC2=CC(=O)CC(C)(C)C2)c1C#N | -12%
Cc1ccc(NC(=O)CN(C)S(=O)(=O)c2cccc3cccnc23)cc1 | 11.9%
CC1OC(OCC2OC(Oc3c(-c4ccc(O)cc4)oc4cc(O)cc(O)c4c3=O)C(O)C(O)C2O)C(O)C(O)C1O (stereo not given) | 4.8%
O=C(O)c1ccc(NC2=C/C(=N/S(=O)(=O)c3ccccc3)c3ccccc3C2=O)cc1 | -68.7%
CC(=O)c1c(O)c(C)c(-c2ccccc2)n(-c2ccccc2)c1=O | 2.2%
CC1=NN(c2ccc(S(=O)(=O)O)cc2C)C(=O)C1 | -63.6%
O=C(OCn1nnc2ccccc2c1=O)C1COc2ccccc2O1 (stereo not given) | 12.1%
O=c1oc2ccccc2c(O)c1C=NCc1ccccn1 | 5.9%
CCOc1ccc(OCC(=O)OCn2c(SC)nnc(C)c2=O)cc1 | 15.9%
O=C(CSC1=Nc2ccccc2C2CC=NN12)Nc1ccc(F)cc1Cl (stereo not given) | 12.3%
Nc1nc(-c2ccccc2)c(-c2ccccc2)s1 | -1.1%
CC[n+]1c(C)sc2cc(C)ccc21 | 77% (active)
Cc1csc(SCC(=O)NC(=O)NC2CCCC2)n1 | 5.2%
